Screening data as filed in PubChem.
Pf growth 96h = Primary qHTS for delayed death inhibitors of the malarial parasite plastid, 96 hour incubation; P. falciparum luciferase reporter growth, 96 h; Potency, µM (highest dose often 28.7 µM), hits mostly inhibitors; 320,000 compounds, 6.9% hits; AID 504834, 2011
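Compounds incubated with erythrocytes infected by luciferase-expressing P. falciparum (2% hematocrit, 0.05% parasitemia final) for 96 hours, 37 C in 5% CO2. Growth inhibition scored as decreased luciferase luminescence.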
Pf growth 48h = Primary qHTS for delayed death inhibitors of the malarial parasite plastid, 48 hour incubation; P. falciparum luciferase growth in erythrocytes, 48 h; AID 504832, 2011; Potency, µM (top dose mostly 28.7 µM), actives largely listed as inhibitors; 310,000 compounds, 5.9% hits
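Growth was read as firefly luciferase luminescence after a 48 h, 37 C, 5% CO2 exposure of compounds to reporter-bearing P. falciparum cultures (0.1% parasitemia, 2% hematocrit final) in Albumax-supplemented RPMI 1640.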
CHX counter = Cycloheximide Counterscreen for Small Molecule Inhibitors of Shiga Toxin; max response, %; cell reporter, cycloheximide protein synthesis inhibition counterscreen; 300,000 compounds, 12% hits; in the data active = max response mostly above about 13%, no sharp cut-off; inactive = mostly below about 14%; also: read at 38.3 µM for the half of the compounds with a filed dose
AMA1 RON2 block = qHTS for Inhibitors of AMA1-RON; Towards Development of Antimalarial Drug Lead: Primary Screen; Plasmodium falciparum AMA1 (3D7) - RON2 peptide interaction; AlphaScreen AMA1-biotinylated RON2 peptide binding; Potency, µM (highest dose often 58.2 µM), hits mostly inhibitors; 360,000 compounds, 0.2% hits; AID 720542, 2013; also: nearly all actives have a fitted effect of over 45% in size
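AMA1 (3D7) with his tag at 25 nM final met compounds first, then biotinylated RON2 peptide at 25 nM; detection used donor plus acceptor beads, 10 µg/mL apiece, read by AlphaScreen after 30 min at room temperature.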
HCV inhibitor = qHTS Assay for Inhibitors of Hepatitis C Virus (HCV). 340,000 compounds, 3.4% hits. Potency, µM (top dose mostly 41.8 µM), hits mostly inhibitors. Huh7.5.1 HCVcc-Cre infection, luciferase reporter, 44 h
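Infectious HCV cell culture screen: compound-treated cells (1,000/well, pre-plated 4 h) are infected with HCVcc-Cre at roughly 0.5 moi and grown 44 h. Infection is quantified by luciferase signal after 15 min substrate incubation at room temperature.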
Shiga inhibitor = A qHTS for Small Molecule Inhibitors of Shiga Toxin; 290,000 compounds, 9.2% hits; inhibition, % at 38.7 µM; Vero cells, Shiga toxin protein synthesis inhibition reporter; in the data active = inhibition mostly above about 28%, no sharp cut-off; inactive = mostly below about 43%
Of the large screens only hits and unclear results are named; the others gave an inactive call; ! = not confirmed by another sample. Shown are actives, neighbours in structure and some others; about 21% of the full set was active somewhere. Unless noted, calls follow the shape of the dose curve; as a rule, active = well fitted curve in the direction sought with a large enough effect; inconclusive = small, poorly fitted or top-dose-only effect, or another doubt; inactive = no such curve, though single readings can be large; an effect the other way counts as inactive or inconclusive.

C[C@H](CO)N1C[C@H](C)[C@@H](CN(C)C(=O)Nc2ccc(C(F)(F)F)cc2)Oc2ccc(NC(=O)Cn3cnnn3)cc2C1=O	none (no result: Pf growth 96h, Pf growth 48h, CHX counter, Shiga inhibitor)
Cc1ccc2nc(N3C(=O)CNC3=S)sc2c1	Pf growth 48h inconclusive, CHX counter 47, HCV inhibitor inconclusive, Shiga inhibitor 56
COc1ccc(/C=C/c2c(-c3ccc(OC)cc3)oc3cccnc23)cc1	Pf growth 48h inconclusive, CHX counter 16, Shiga inhibitor 31
Cc1ccc(N2C(=O)c3ccc(C(=O)N4CCN(Cc5ccccc5)CC4)cc3C2=O)cc1	none
C[C@@H]1CN([C@@H](C)CO)C(=O)CCCn2cc(nn2)CO[C@H]1CN(C)S(=O)(=O)c1ccccc1F	none (no result: Pf growth 96h, Pf growth 48h, CHX counter, HCV inhibitor, Shiga inhibitor)
COc1ccc(-c2nsc(SCC(=O)NCC3CCCO3)n2)cc1 (stereo not drawn)	Pf growth 96h inconclusive, CHX counter 32, Shiga inhibitor 65
COCCn1c(=N)c(C(=O)NCCc2ccccc2)cc2c(=O)n3cccc(C)c3nc21	none (no result: Pf growth 96h, Pf growth 48h, CHX counter, Shiga inhibitor)
CCOC(=O)c1cc(-c2ccccc2)sc1NC(=O)CN1C(=O)c2ccccc2C1=O	none (no result: Pf growth 96h, Pf growth 48h, CHX counter, Shiga inhibitor)
CCO[C@H]1OC(C(=O)N2CCN(Cc3ccc4c(c3)OCO4)CC2)=C[C@@H](c2csc3ccccc23)[C@@H]1CCCO	Pf growth 96h inconclusive, Pf growth 48h 12µM, HCV inhibitor inconclusive
C=CCn1c(SCC(N)=O)nc2scc(-c3ccc(C)o3)c2c1=O	CHX counter 45, HCV inhibitor inconclusive, Shiga inhibitor 85
COCCCNC(=O)c1cc(-c2cccnc2)nc2ccccc12	Pf growth 96h inconclusive
S=C(Nc1ccc(Cl)c(Cl)c1)N1CCCC1	HCV inhibitor inconclusive
Cc1ccc(C(=O)Nc2ccc3nc(C)sc3c2)s1	CHX counter 43.5, Shiga inhibitor 112.5 (no result: Pf growth 96h)
CCCCN(CC)CCCNC(=S)Nc1ccc2nc(N3CCN(CC)CC3)cc(C)c2c1	Pf growth 48h 2.9µM, HCV inhibitor inconclusive
Clc1ccccc1CSC1=NCCN1	Pf growth 48h 15µM
Cc1ccc(C2=NC(C)(C)N=C2SCC(=O)Nc2ccc(Cl)cc2)cc1	Pf growth 96h 4.1µM, HCV inhibitor inconclusive (no result: Pf growth 48h)
c1ccc(Cn2nnc3c(N4CCc5ccccc5C4)ncnc32)cc1	Pf growth 48h inconclusive
NS(=O)(=O)c1ccc(NC(=O)/C(=C/c2ccncc2)NC(=O)c2ccccc2)cc1	HCV inhibitor inconclusive
CC(=O)NC1=C(N(C)C2CCS(=O)(=O)C2)C(=O)c2ccccc2C1=O (stereo not drawn)	Pf growth 96h 2.08µM, Pf growth 48h 13.1µM
CNC(=O)COc1coc(CN2CCN(C(=O)c3ccco3)CC2)cc1=O	Pf growth 96h inconclusive (no result: CHX counter, Shiga inhibitor)
O=C(CCn1ccc2ccccc21)Nc1ccc(N2CCOCC2)cc1	Pf growth 96h inconclusive, Pf growth 48h 13µM
Cc1ccc(/C=N/Nc2cccc3cccnc23)c(O)c1	CHX counter 27.7, HCV inhibitor inconclusive
c1ccc(-c2nnc(SCc3cn4ccsc4n3)o2)cc1	CHX counter 30, Shiga inhibitor 93
C=C(C)c1cccc(C(C)(C)NC(=O)NC2CC(C)(C)NC(C)(C)C2)c1	Pf growth 48h inconclusive
Cc1nn(C)cc1/C=N/O	none (no result: Pf growth 96h)
N#Cc1ccccc1Sc1ccccc1C(=O)Nc1ccccc1	none
Cc1ccc(-c2nsc(SCC(=O)NCC3CCCO3)n2)cc1 (stereo not drawn)	HCV inhibitor 10µM, Shiga inhibitor 56
Cc1ccccc1N1CCN(C2CCCN(C(=O)c3ccccn3)C2)CC1 (stereo not drawn)	Pf growth 96h inconclusive, HCV inhibitor inconclusive
COc1cc2c(cc1OC)-c1cc(NC3CCCCCCC3)nc(=O)n1CC2	Pf growth 96h 7.4µM, Pf growth 48h inconclusive
O=C1NC(=O)N(c2ccccc2)C(=O)/C1=C/c1ccc2c(c1)Cc1ccccc1-2	none (no result: AMA1 RON2 block, HCV inhibitor)
COCC(=O)N1CCC(Oc2ccc(C(=O)N(C)CCCC3CCCC3)cc2)CC1	CHX counter 22, HCV inhibitor inconclusive
O=C(NCC(=O)N(c1cnc2ccccc2c1)C(C(=O)NC1CCCC1)c1ccncc1)c1ccco1 (stereo not drawn)	CHX counter 15
CN(Cc1ncc[nH]1)Cc1cn(-c2ccccc2)nc1-c1ccc2c(c1)OCO2	Pf growth 48h inconclusive
CCOc1ccc(-c2nnc(NC3=NCCCCC3)o2)cc1	CHX counter 41.5, HCV inhibitor inconclusive, Shiga inhibitor 72.7 (no result: Pf growth 96h)
COc1ccc(C(N)c2csc(Nc3nncc4ccccc34)n2)cc1 (stereo not drawn)	none (no result: Pf growth 96h, Pf growth 48h, CHX counter, HCV inhibitor, Shiga inhibitor)
CN1CC[C@H](CN2c3ccccc3Sc3ccccc32)C1	Pf growth 96h 4.8µM, Pf growth 48h 3.8µM (no result: CHX counter, AMA1 RON2 block, HCV inhibitor, Shiga inhibitor)
Cc1cc(=O)oc2cc(NC(=O)c3cccc(S(=O)(=O)N(C)C)c3)ccc12	CHX counter 28, HCV inhibitor inconclusive, Shiga inhibitor 66
Cc1cc2c(s1)c1cnn(Cc3cc(C(F)(F)F)cc(Cl)c3F)c(=O)c1n2C	none (no result: Pf growth 96h, Pf growth 48h, AMA1 RON2 block, HCV inhibitor)
CN1CCN(c2c(F)cc3c(=O)c(C(=O)O)cn4c3c2OCN4C)CC1	Pf growth 96h 15µM!
CC(C)CN(C(=O)COC(=O)CSc1ccccc1)c1c(N)n(Cc2ccccc2)c(=O)[nH]c1=O	none (no result: CHX counter, Shiga inhibitor)
CCc1ccc([C@@H]2C[C@H]3[C@@H](CN2S(=O)(=O)c2ccc(C)cc2)C(=O)C[C@@H](c2ccc(C)cc2)N3S(=O)(=O)c2ccc(C)cc2)cc1	none (no result: Pf growth 96h, Pf growth 48h, CHX counter, HCV inhibitor, Shiga inhibitor)
Cc1ccc(-c2nnn(CC(=O)N(Cc3cccs3)C(C(=O)NC3CCCC3)c3ccncc3)n2)cc1 (stereo not drawn)	Pf growth 96h inconclusive, Pf growth 48h 5.9µM, HCV inhibitor inconclusive
COc1ccccc1C(=O)Nc1ccc2c(c1)nc(CCNC(=O)c1ccco1)n2C	Pf growth 48h inconclusive
CC(=O)c1cccc(NC(=O)Nc2cnn(Cc3ccc(Cl)cc3Cl)c2)c1	Pf growth 96h 9.3µM (no result: Pf growth 48h)
COC(=O)c1cc(C)sc1NC(=O)CCc1ccccc1	none (no result: Shiga inhibitor)
CCOC(=O)c1oc2nc(CC(C)C)c3c(c2c1N)CCCC3	Pf growth 96h inconclusive, Pf growth 48h inconclusive, HCV inhibitor 2.8µM
CN(CC(=O)Nc1ccccc1Cl)C(=O)COC(=O)c1ccccc1[N+](=O)[O-]	none (no result: CHX counter, Shiga inhibitor)
COC(=O)c1ccc(C(=O)OC)c(NC(=O)Cc2cccs2)c1	none (no result: Pf growth 96h, Pf growth 48h, CHX counter, HCV inhibitor, Shiga inhibitor)
CC(=O)NC1C(=O)N=C(SCC(=O)NC2CCCCC2)NC1=O (stereo not drawn)	Pf growth 96h inconclusive, CHX counter 22, Shiga inhibitor 57
CCCC1CCC(=NNC(=O)OC(C)(C)C)CC1 (stereo not drawn)	CHX counter 31
CCOc1ccc(CCNC(=O)c2ccccc2OCc2c(C)noc2C)cc1OCC	Pf growth 96h inconclusive, Pf growth 48h inconclusive, HCV inhibitor 7.08µM (no result: CHX counter, Shiga inhibitor)
